Test results published in PubChem BioAssay (NCATS).
“And” between values parts separate entries of the source, which are not always exact repeats. Equal values may be shown once. Records with an inconclusive call do not appear. The source made the active and inactive calls. The call rests on the fitted dose curve; in most records, active means well fitted activation curve with a large enough effect; inconclusive means small, poorly fitted or top-dose-only effect; inactive means no such curve, though single readings can be large or run the other way.

Target: Cellular tumor antigen p53 (Homo sapiens) (UniProt P04637)
Test: Primary qHTS for small molecule compounds that upregulate eGFP-tagged delta133p53alpha (in N-terminal) cells. (AID 2060322); further: nearly all actives have a fitted effect of over 75% in size;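 on activation: cells pre-induced with doxycycline then dosed without doxycycline; series mostly up to about 56 µM; 0% = DMSO vehicle and 100% = reference activator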
Conditions: NCI-H358 eGFP-delta133p53alpha fluorescence, 24 h; activation: hits give high values
Excerpt: Assay Development and Screening Technology
National Center for Advancing Translational Sciences (NCATS),
National Institute of Health (NIH), Rockville, Maryland
Cellular senescence (CS) is one of the hallmarks of aging and age-related diseases. Senescent cells are characterized by an irreversible growth arrest, an increase in senescence-associated beta-galactosidase (SA-beta-gal) activity and p16INK4a expression, an activation of the DNA damage response pathways, and the emergence of a senescence-associated secretory phenotype (SASP).
Delta133p53alpha, a human/primate-specific p53 protein isoform, delays or inhibits the induction of CS and SASP in various types of human cells, including progeria-derived fibroblasts, primary normal astrocytes, and CD8+ T lymphocytes. Induction of delta133p53alpha with small molecule compounds may provide therapeutic opportunities for inhibition of senescence/SASP-associated pathologies in progeria syndromes, astrocyte-mediated neuroprotection in neurodegenerative diseases, and possibly prevention and treatment of a wider range of senescence- and aging-associated diseases.
Here we report the development and validation of a cell-based quantitative high throughput screening (qHTS) assay in 1,536-well format. This qHTS assay uses the NCI-H358 cell line with doxycycline-inducible expression of enhanced green fluorescent protein (eGFP)-tagged delta133p53alpha, which allows efficient and highly quantitative measurement of the protein levels.
PROTOCOL TABLE (as described by Inglese J, Shamu CE and Guy RK. 2007)
SEQUENCE No. (e.g., 1, 2, 3, etc.); […] (e.g., Cells, Incubation, Reagent, etc.); VALUE; DESCRIPTION.
1; Cells; 4uL; 800 doxycycline treated cells / well in doxycycline-free media, 1536-well black, clear-bottom low base Aurora microplates.
2; Compounds; 23 nL; Kalypsis pin tool (Wako) equipped with 1536-well pin heads, 5-azacytidine positive control.
3; Incubation; 24 hr; 37C, 5% CO2; 95% relative humidity.
4; Aspiration; 1x; BioTek EL406 washer dispenser (Agilent).
5; Fixing; 3.5% paraformaldehyde, BioTek EL406 washer dispenser (Agilent).
6; Washing; 1x PBS; BioTek EL406 washer dispenser (Agilent).
7; Nuclei staining; 1:1000 dilution of Hoechst 33342 (Thermofisher), BioTek EL406 washer dispenser (Agilent).
8; Incubation; 20 min; in the dark at room temperature.
9; Washing; 2x, 1x PBS (ThermoFisher), BioTek EL406 washer dispenser (Agilent).
10; Reagent; 10 uL; 1x PBS per well, sealed with clear adhesive tape.
NOTES (numbers refer to sequence numbers above).
1. NCI-H358 cells expressing eGFP-tagged delta133p53alpha were grown in T75 culture flasks and treated with doxycycline for 24h, at 10 ng/ml for eGFP-D133p53a cells (N-terminal cell) and 100 ng/ml for D133p53a-eGFP cells (C-terminal cells). Cells were trypsinized, counted using a Counted 3 Automated Cell Counter (Thermo Fisher), and diluted to a concentration of 200,000 cells/ml. A Multidrop Combi Reagent Dispenser (ThermoFisher) was used to dispense 800 cells/well in […] of doxycycline-free media, into 1536-well black/clear bottom low base plates (AuroraMicroplates).
2. After plating cells, 23 nl of compound library, DMSO vehicle control or positive control (5-azacytidine) were transferred by Pin Tool (Wako). The plate map layout was the same for each plate: (column 1) non-doxycycline treated cells + DMSO vehicle control; (column 2) doxycycline treated cells + DMSO vehicle control baseline; (column 3) doxycycline treated cells + positive control 57.5 uM final concentration 5-azacytidine; (column 4) doxycycline treated cells + serial dilution of 5-azacytidine, 16-point 1:2 titration spanning 1.8 nM to […] final concentration; (columns 5-48) doxycycline treated cells + titration of library compounds.
3. Cells were incubated at 37 °C, 5 % CO2, 95% RH with breathable metal lid for 24h.
4-10. […] After two washes, 10 ul of 1X PBS (Thermo Fisher) was dispensed to each well. Clear adhesive plate seals (VWR) were applied and plates stored at 4 °C.
11. […]
Potency means the concentration at half of the fitted maximal effect.

Cellular tumor antigen p53 (Homo sapiens), sequence (P04637 whole entry, looked up): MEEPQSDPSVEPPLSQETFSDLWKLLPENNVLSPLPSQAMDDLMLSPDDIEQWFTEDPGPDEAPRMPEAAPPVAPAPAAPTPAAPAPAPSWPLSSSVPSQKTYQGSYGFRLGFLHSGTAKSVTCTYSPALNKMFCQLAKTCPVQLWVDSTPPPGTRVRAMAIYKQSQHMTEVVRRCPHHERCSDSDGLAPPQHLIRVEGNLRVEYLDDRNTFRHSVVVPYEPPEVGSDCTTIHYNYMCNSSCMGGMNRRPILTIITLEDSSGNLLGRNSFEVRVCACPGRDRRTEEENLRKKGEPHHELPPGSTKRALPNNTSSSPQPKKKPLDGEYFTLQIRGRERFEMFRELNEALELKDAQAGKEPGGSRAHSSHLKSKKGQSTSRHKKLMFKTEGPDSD

Row | Structure (SMILES) | activation | Potency
1 | Cc1cc(NC(=O)Nc2ccc3c(ccn3C)c2)sn1 | 51% (inactive) | 
2 | O=C1NC(=O)[C@@]2(CCOc3ccc(F)cc32)N1 | -3.95% (inactive) and 3.53% (inactive) | 
3 | C=C1CC[C@@H]2[C@@](C)(CO[C@@H]3O[C@H](CO)[C@@H](O)[C@H](O)[C@H]3O)[C@H](O)CC[C@@]2(C)[C@@H]1CC/C(C)=C/CO[C@@H]1O[C@H](CO)[C@@H](O)[C@H](O)[C@H]1O | 23.2% (inactive) | 
4 | C[C@@H]1O[C@@H](O[C@@H]2CO[C@@H](O[C@H]3CC[C@@]4(C)C(CC[C@]5(C)C4CC=C4[C@@H]6CC(C)(C)CC[C@]6(C(=O)O[C@@H]6O[C@H](CO)[C@@H](O)[C@H](O)[C@H]6O)CC[C@]45C)[C@]3(C)CO)[C@H](O)[C@H]2O[C@@H]2O[C@H](CO)[C@@H](O)[C@H](O)[C@H]2O)[C@H](O)[C@H](O)[C@H]1O (stereo not given in full) | -16.1% (inactive) | 
5 | CC1=C(COC2OC(CO)C(O)C(O)C2O)C(C(CO)C(=O)O)CC1 (stereo not given) | -6.87% (inactive) | 
6 | C[C@@H]1O[C@@H](OC[C@H]2O[C@@H](Oc3cc(O)cc4c3C(=O)C(O)(Cc3ccc(O)cc3)O4)[C@H](O)[C@@H](O)[C@@H]2O)[C@H](O)[C@H](O)[C@H]1O (stereo not given in full) | -11.5% (inactive) | 
7 | CCCN1CCC=C(c2cc(-c3ccc(C)cc3)no2)C1 | 2.86% (inactive) | 
8 | CC(C)(C)[N+]([O-])=Cc1ccc(S(=O)(=O)O)cc1S(=O)(=O)O | -9.61% (inactive) | 
9 | OCC(Cc1ccccc1)Nc1nc(Oc2ccc3c(c2)CCC3)nc2c1ncn2Cc1ccc(-c2ccccc2)cc1 (stereo not given) | 6.21% (inactive) | 
10 | C=C1C(=O)OC2C=C(C)CC/C=C(\CO)CC(O)C12 (stereo not given) | 9.92% (inactive) | 
11 | Cc1nnc(C(=O)NC(C)(C)c2nc(C(=O)NCc3ccc(F)cc3)c(O)c(=O)n2C)o1 | 12.2% (inactive) and -3.35% (inactive) and -11.5% (inactive) | 
12 | CC1(C)OC[C@H](NC(=O)Nc2ccc(Br)cc2Br)[C@H](c2ccccc2)O1 |  | 19 µM (active)
13 | O[C@@H]1CO[C@H]2[C@@H]1OC[C@@H]2O | -14.2% (inactive) | 
14 | CCN1CC(CCN2CCOCC2)C(c2ccccc2)(c2ccccc2)C1=O (stereo not given) | 5.08% (inactive) | 
15 | CC(O)COc1ccccc1 (stereo not given) | -13% (inactive) | 
16 | N[C@@H](Cc1ccc(F)cc1)C(=O)O | -38.4% (inactive) | 
17 | O=C1Nc2ccc(I)cc2/C1=C/c1cc(Br)c(O)c(Br)c1 | -56.5% (inactive) | 
18 | O=S(=O)(NCCNCC=Cc1ccc(Br)cc1)c1cccc2cnccc12 | -19.7% (inactive) | 
19 | C[C@@H]1C[C@@H](O)[C@@]2(CO)C(CO)=CCC[C@@H]2[C@@]12C[C@@H](c1ccoc1)OC2=O | 21.4% (inactive) | 
20 | C[C@H](NC(=O)Cc1cc(F)cc(F)c1)C(=O)N[C@@H]1C(=O)N(C)c2ccccc2-c2ccccc21 | 27.1% (inactive) and -2.39% (inactive) | 

Row | Structure (SMILES) | activation | Potency
21 | Cc1ccc(C(=O)Nc2cccc(C(F)(F)F)c2)cc1-c1ccc2nc(NCCN3CCOCC3)ncc2c1 |  | 26.9 µM (active)
22 | CC[N+](CC)(CCNC(=O)C(=O)NCC[N+](CC)(CC)Cc1ccccc1Cl)Cc1ccccc1Cl | -9.6% (inactive) | 
23 | CN(C)CCCCCCNC(=O)c1cccc(-c2cc(O)c3ncccc3c2)c1 | 0.333% (inactive) | 
24 | COc1c(C)cnc(Cn2cc(C#CCC(C)(C)O)c3c(Cl)nc(N)nc32)c1C | -10% (inactive) | 
25 | Cc1ncc(NC(=O)c2ccc(CN3CCN(C)CC3)c(C(F)(F)F)c2)cc1Nc1nccc(-c2cccnc2)n1 |  | 23.9 µM (active)
26 | CC1=CC(=O)c2ccccc2C1=O | 1.69% (inactive) and -31.8% (inactive) | 
27 | O=C(CCc1ccccc1)c1c(O)c([C@@H]2O[C@H](CO)[C@@H](O)[C@H](O)[C@H]2O)c(O)c([C@@H]2O[C@H](CO)[C@@H](O)[C@H](O)[C@H]2O)c1O | -1.53% (inactive) | 
28 | CC(C)C[C@H](CC(=O)O)C(=O)N[C@@H](Cc1c[nH]c2ccccc12)C(=O)N[C@@H](C)c1ccccc1 | -21.8% (inactive) | 
29 | CCCCc1nc2cc(/C=C/C(=O)NO)ccc2n1CCN(CC)CC |  | 27.3 µM (active)
30 | N#Cc1cccc(-c2c[nH]c3ncnc(N4CCOCC4)c23)c1 | -5.36% (inactive) | 
31 | Cc1c(N)cccc1C(F)(F)F | -19.8% (inactive) | 
32 | COc1cc(COC2OC(CO)C(O)C(O)C2O)cc(OC)c1O (stereo not given) | -6.87% (inactive) | 
33 | COc1ccc2c(c1)c(CC(=O)O)c(C)n2Cc1ccc(Cl)cc1 | -32.5% (inactive) | 
34 | C[C@@H]1O[C@@H](O[C@H]2[C@H](OC(=O)[C@]34CCC(C)(C)C[C@H]3C3=CCC5[C@@]6(C)C[C@H](O)[C@H](O[C@@H]7O[C@H](CO)[C@@H](O[C@H]8OC[C@](O)(CO)[C@H]8O)[C@H](O)[C@H]7O)[C@@](C)(CO)C6[C@H](O)C[C@@]5(C)[C@]3(C)C[C@H]4O)OC[C@H](O)[C@@H]2O)[C@H](O)[C@H](O)[C@H]1O[C@@H]1OC[C@@H](O)[C@H](O[C@@H]2OC[C@](O)(CO)[C@H]2O)[C@H]1O (stereo not given in full) | -17.6% (inactive) | 
35 | O=C(Nc1ccc(Oc2ccc(Cl)cc2)c(Cl)c1)c1cc(I)cc(I)c1O | -20.9% (inactive) | 
36 | COc1cc2ncnc(Oc3ccc(CC(=O)Nc4cnn(C(C)C)c4)cc3)c2cc1OC | 4.77% (inactive) | 
37 | O=C(/C=C/c1ccc(O)cc1)c1ccc(O)cc1O | -26.4% (inactive) | 
38 | C[C@@H](Oc1cc(-n2cnc3ccc(OC4CCN(C)CC4)cc32)sc1C(N)=O)c1ccccc1C(F)(F)F |  | 4.78 µM (active)
39 | COC1=CC(=O)O[C@@H](CCc2ccccc2)[C@@H]1O | -13% (inactive) | 
40 | CCCCNC(=O)[C@@H]1Cc2ccccc2N1C(=O)[C@@H](N)CC | -9.55% (inactive) | 
